# About 79,000 compounds went through this panel and 15% of them were active in at least one assay; those are over-represented in the sample as a whole. The source made the active and inactive calls. No stated cut-off is given here; in the data, active means growth inhibition above about 70%; inactive means the rest. Where a SMILES comes first, the peptide text is derived from it. The star is where a group is joined. Boc = CC(C)(C)OC(=O)*
# Assay: NCI Yeast Anticancer Drug Screen. Data for the bub3 strain (AID 167)
# Conditions: S. cerevisiae bub3 mutant strain, at 50.0 µM, stronger effect = higher value
# Outline: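 Mutant yeast screening strain plus compound; vehicle-treated cultures serve as the 0% inhibition reference.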
row,Compound,growth inhibition
1,O=c1cc(-c2ccc(F)cc2)oc2ccccc12,13.7% (inactive)
2,Nc1cccc2c1C(=O)c1cccc(Nc3ccc4c(c3)C(=O)c3ccccc3C4=O)c1C2=O,-14.2% (inactive)
3,COC(=O)c1ccccc1O,1.25% (inactive)
4,COc1c2cc3c(cc2nc2occc12)OCO3,-11.2% (inactive)
5,O=S1CCCO1 (centres undefined),11% (inactive)
6,CCOC(=O)C(CC(C)C)NC(=O)C(Cc1ccccc1)NC(=O)CNC(=O)OC(C)(C)C (stereo not drawn) (Boc-Gly-Phe-Leu-OEt; configuration not given here),7.2% (inactive)
7,O=C(/C(=C(/Br)I)c1ccccc1)c1ccccc1,42.6% (inactive)
8,O=P(c1ccccc1)(c1ccccc1)N1CC1c1ccccc1 (centres undefined),4.6% (inactive)
9,CC(=O)NNC(=S)/N=C/c1c(C)[nH]n(-c2ccccc2)c1=O,-6.85% (inactive)
10,CCOC(=O)Nc1cc(Cl)c2ncn(C(=O)OCC)c2n1,3.05% (inactive)
11,C#CCC1(C(=O)OCC)C(=O)c2ccccc2N(C)C1=O (centres undefined),14% (inactive)
12,CC(=O)OCC1OC(OC(C)=O)C(NS(=O)(=O)c2ccc(C)cc2)C(OC(C)=O)C1OC(C)=O (centres undefined),-3.65% (inactive)
13,COc1cc(C2[C@H]3C(=O)N(c4ccc(Cc5ccc(N6C(=O)[C@@H]7ON(c8ccccc8)C(c8cc(OC)c(OC)c(OC)c8)[C@@H]7C6=O)cc5)cc4)C(=O)[C@H]3ON2c2ccccc2)cc(OC)c1OC (some centres undefined),25.9% (inactive)
14,c1ccc(C2(c3ccccc3)c3ccccc3-c3ccccc32)cc1,-26.9% (inactive)

# From PubChem BioAssay (NCI)
